Source: the supplement of paper PMC8728848
About 410 targets per protein were measured; listed, in parts, are those with the strongest signals and a random draw of the rest.

Columns and labels:
Assay in all cases: glycan array binding signal (z-score within array); higher = stronger binding
Conditions in all cases: glycan notation: IUPAC condensed, linker removed
Fuc(a1-2)Gal(b1-3)GlcNAc = molecular target: Fuc(a1-2)Gal(b1-3)GlcNAc
Procedure, shortened: (§1)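 Columns mapping to the same glycan were averaged after glycan names were converted to IUPAC-condensed notation. The data come from 3228 arrays in the Consortium for Functional Glycomics database, limited to those with an available protein sequence. Binding is reported as a within-array Z-score averaged across arrays of one protein sequence and across linkers.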

[1] = molecular target: Fuc(a1-2)Gal(b1-3)GlcNAc(b1-2)Man(a1-3)[Fuc(a1-2)Gal(b1-3)GlcNAc(b1-2)Man(a1-6)]Man(b1-4)GlcNAc(b1-4)GlcNAc
Procedure, shortened: as §1

[2] = molecular target: Fuc(a1-2)Gal(b1-3)[Fuc(a1-4)]GlcNAc(b1-3)[Gal(b1-4)GlcNAc(b1-6)]Gal(b1-4)Glc
Procedure, shortened: as §1

[3] = molecular target: Fuc(a1-2)Gal(b1-4)GlcNAc(b1-3)GalNAc
Procedure, shortened: as §1

[4] = molecular target: Fuc(a1-2)[Gal(a1-3)]Gal(b1-4)[Fuc(a1-3)]GlcNAc(b1-3)GalNAc
Procedure, shortened: as §1

[5] = molecular target: Fuc(a1-3)[Gal(b1-4)]GlcNAc6S
Procedure, shortened: as §1

Gal(a1-3)Gal = molecular target: Gal(a1-3)Gal
Procedure, shortened: as §1

[6] = molecular target: Gal(a1-3)Gal(b1-3)GlcNAc(b1-2)Man(a1-3)[Gal(a1-3)Gal(b1-3)GlcNAc(b1-2)Man(a1-6)]Man(b1-4)GlcNAc(b1-4)GlcNAc
Procedure, shortened: as §1

[7] = molecular target: Gal(a1-4)Gal(b1-3)GlcNAc(b1-2)Man(a1-3)[Gal(a1-4)Gal(b1-3)GlcNAc(b1-2)Man(a1-6)]Man(b1-4)GlcNAc(b1-4)GlcNAc
Procedure, shortened: as §1

[8] = molecular target: Gal(b1-3)GlcNAc(a1-3)Gal(b1-4)GlcNAc
Procedure, shortened: as §1

[9] = molecular target: Gal(b1-3)GlcNAc(b1-2)Man(a1-3)[Gal(b1-3)GlcNAc(b1-2)Man(a1-6)]Man(b1-4)GlcNAc(b1-4)[Fuc(a1-6)]GlcNAc
Procedure, shortened: as §1

[10] = molecular target: Gal(b1-3)GlcNAc(b1-3)Gal(b1-4)GlcNAc(b1-3)Gal(b1-4)GlcNAc(b1-2)[Gal(b1-3)GlcNAc(b1-3)Gal(b1-4)GlcNAc(b1-3)Gal(b1-4)GlcNAc(b1-6)]Man(a1-6)[Gal(b1-3)GlcNAc(b1-3)Gal(b1-4)GlcNAc(b1-3)Gal(b1-4)GlcNAc(b1-2)Man(a1-3)]Man(b1-4)GlcNAc(b1-4)[Fuc(a1-6)]GlcNAc
Procedure, shortened: as §1

[11] = molecular target: Gal(b1-3)GlcNAc(b1-6)GalNAc
Procedure, shortened: as §1

[12] = molecular target: Gal(b1-3)[Neu5Ac(a2-6)]GalNAc
Procedure, shortened: as §1

[13] = molecular target: Gal(b1-4)GlcNAc(b1-2)[Gal(b1-4)GlcNAc(b1-6)]Man(a1-6)[GlcNAc(b1-4)][Gal(b1-4)GlcNAc(b1-2)Man(a1-3)]Man(b1-4)GlcNAc(b1-4)GlcNAc
Procedure, shortened: as §1

[14] = molecular target: Gal(b1-4)GlcNAc(b1-3)Gal(b1-4)GlcNAc(b1-3)Gal(b1-4)GlcNAc
Procedure, shortened: as §1

[15] = molecular target: Gal(b1-4)GlcNAc(b1-3)Gal(b1-4)GlcNAc(b1-3)Gal(b1-4)GlcNAc(b1-2)Man(a1-3)[Gal(b1-4)GlcNAc(b1-3)Gal(b1-4)GlcNAc(b1-3)Gal(b1-4)GlcNAc(b1-2)Man(a1-6)]Man(b1-4)GlcNAc(b1-4)GlcNAc
Procedure, shortened: as §1

[16] = molecular target: Gal(b1-4)GlcNAc(b1-3)Gal(b1-4)GlcNAc(b1-3)Gal(b1-4)GlcNAc(b1-2)Man(a1-3)[Gal(b1-4)GlcNAc(b1-3)Gal(b1-4)GlcNAc(b1-3)Gal(b1-4)GlcNAc(b1-2)Man(a1-6)]Man(b1-4)GlcNAc(b1-4)[Fuc(a1-6)]GlcNAc
Procedure, shortened: as §1

[17] = molecular target: Gal(b1-4)GlcNAc(b1-3)Gal(b1-4)GlcNAc(b1-3)Gal(b1-4)GlcNAc(b1-3)Gal(b1-4)GlcNAc(b1-2)Man(a1-3)[Gal(b1-4)GlcNAc(b1-3)Gal(b1-4)GlcNAc(b1-3)Gal(b1-4)GlcNAc(b1-3)Gal(b1-4)GlcNAc(b1-2)Man(a1-6)]Man(b1-4)GlcNAc(b1-4)GlcNAc
Procedure, shortened: as §1

[18] = molecular target: Gal(b1-4)GlcNAc(b1-3)Gal(b1-4)GlcNAc(b1-3)Gal(b1-4)GlcNAc(b1-3)Gal(b1-4)GlcNAc(b1-3)Gal(b1-4)GlcNAc(b1-2)Man(a1-3)[Gal(b1-4)GlcNAc(b1-3)Gal(b1-4)GlcNAc(b1-3)Gal(b1-4)GlcNAc(b1-3)Gal(b1-4)GlcNAc(b1-3)Gal(b1-4)GlcNAc(b1-2)Man(a1-6)]Man(b1-4)GlcNAc(b1-4)[Fuc(a1-6)]GlcNAc
Procedure, shortened: as §1

[19] = molecular target: Gal3S(b1-3)[Fuc(a1-4)]GlcNAc
Procedure, shortened: as §1

GlcA(b1-3)Gal = molecular target: GlcA(b1-3)Gal
Procedure, shortened: as §1

[20] = molecular target: GlcNAc(a1-4)Gal(b1-4)GlcNAc
Procedure, shortened: as §1

[21] = molecular target: GlcNAc(b1-3)Gal(b1-4)GlcNAc(b1-3)Gal(b1-4)GlcNAc(b1-3)Gal(b1-4)GlcNAc(b1-3)Gal(b1-4)GlcNAc(b1-2)Man(a1-3)[GlcNAc(b1-3)Gal(b1-4)GlcNAc(b1-3)Gal(b1-4)GlcNAc(b1-3)Gal(b1-4)GlcNAc(b1-3)Gal(b1-4)GlcNAc(b1-2)Man(a1-6)]Man(b1-4)GlcNAc(b1-4)GlcNAc
Procedure, shortened: as §1

Kdn(a2-3)Gal(b1-3)GalNAc = molecular target: Kdn(a2-3)Gal(b1-3)GalNAc
Procedure, shortened: as §1

[22] = molecular target: Man(a1-2)Man(a1-3)[Man(a1-6)]Man(a1-6)[Man(a1-2)Man(a1-3)]Man(b1-4)GlcNAc(b1-4)GlcNAc
Procedure, shortened: as §1

[23] = molecular target: Man(a1-3)[Man(a1-6)]Man(a1-6)[Man(a1-3)]Man(b1-4)GlcNAc(b1-4)GlcNAc
Procedure, shortened: as §1

[24] = molecular target: Neu5Ac(a2-3)Gal(b1-3)[Neu5Ac(a2-6)]GalNAc
Procedure, shortened: as §1

[25] = molecular target: Neu5Ac(a2-3)Gal(b1-4)GlcNAc(b1-2)Man(a1-3)[Neu5Ac(a2-6)Gal(b1-4)GlcNAc(b1-2)Man(a1-6)]Man(b1-4)GlcNAc(b1-4)GlcNAc
Procedure, shortened: as §1

[26] = molecular target: Neu5Ac(a2-3)Gal(b1-4)GlcNAc(b1-3)Gal(b1-4)GlcNAc(b1-3)Gal(b1-4)GlcNAc(b1-2)Man(a1-3)[Neu5Ac(a2-3)Gal(b1-4)GlcNAc(b1-3)Gal(b1-4)GlcNAc(b1-3)Gal(b1-4)GlcNAc(b1-2)Man(a1-6)]GalNAc
Procedure, shortened: as §1

[27] = molecular target: Neu5Ac(a2-3)Gal(b1-4)[Fuc(a1-3)]GlcNAc6S
Procedure, shortened: as §1

[28] = molecular target: Neu5Ac(a2-6)Gal(b1-4)GlcNAc(b1-3)Gal(b1-4)GlcNAc(b1-3)Gal(b1-4)GlcNAc(b1-2)Man(a1-3)[Neu5Ac(a2-6)Gal(b1-4)GlcNAc(b1-3)Gal(b1-4)GlcNAc(b1-3)Gal(b1-4)GlcNAc(b1-2)Man(a1-6)]GalNAc
Procedure, shortened: as §1

[29] = molecular target: Neu5Ac(a2-8)Neu5Ac(a2-3)Gal(b1-3)GalNAc(b1-4)[Neu5Ac(a2-8)Neu5Ac(a2-3)]Gal(b1-4)Glc
Procedure, shortened: as §1

[30] = molecular target: Neu5Gc(a2-8)Neu5Gc(a2-6)Gal(b1-4)GlcNAc
Procedure, shortened: as §1

B1: HA-61200 (Pseudomonas aeruginosa), Q02SP8_PSEAB (protein)
chain: MNKCYALVWNVSQGCWNVVSEGSRRRGKPAGAKAAIASVLALLGATALAPAYALPSGGTVVGGSANGEIHLSGGNSLSVNQKVDKLIANWDSFSVAAGERVIFNQPSSSSIALNRVIGTKASDIQGRIDANGQVFLVNPNGVLFGRGAQVNVGGLVASTLDITDAEFNGNSSRYRFTGPSTNGVLNHGGAITAAEGGSIALLGAQVDNRGTVLAQMGGVGLGAGSDLTLNFDGNKLLDIRVDAGVANALASNGGLLKADGGRVLMAARTANALLNTVVNSQGAIEARSLRGKNGRIVLDG
glycan array binding signal (z-score) (Fuc(a1-2)Gal(b1-3)GlcNAc): -1.2
glycan array binding signal (z-score) [1]: 4.52
glycan array binding signal (z-score) [2]: 0.396
glycan array binding signal (z-score) [3]: -0.278
glycan array binding signal (z-score) [4]: 1.01
glycan array binding signal (z-score) [5]: 1.51
glycan array binding signal (z-score) (Gal(a1-3)Gal): -0.38
glycan array binding signal (z-score) [6]: 5.54
glycan array binding signal (z-score) [7]: 9.66
glycan array binding signal (z-score) [8]: -0.012
glycan array binding signal (z-score) [9]: 5.22
glycan array binding signal (z-score) [10]: 2.44
glycan array binding signal (z-score) [11]: 0.257
glycan array binding signal (z-score) [12]: -0.393
glycan array binding signal (z-score) [13]: 0.379
glycan array binding signal (z-score) [14]: -0.492
glycan array binding signal (z-score) [15]: 3.1
glycan array binding signal (z-score) [16]: 3.46
glycan array binding signal (z-score) [17]: 5.18
glycan array binding signal (z-score) [18]: 2.6
glycan array binding signal (z-score) [19]: 0.232
glycan array binding signal (z-score) (GlcA(b1-3)Gal): -0.781
glycan array binding signal (z-score) [20]: -0.006
glycan array binding signal (z-score) [21]: 0.298
glycan array binding signal (z-score) (Kdn(a2-3)Gal(b1-3)GalNAc): -0.393
glycan array binding signal (z-score) [22]: -0.706
glycan array binding signal (z-score) [23]: 1.41
glycan array binding signal (z-score) [24]: -0.092
glycan array binding signal (z-score) [25]: -0.276
glycan array binding signal (z-score) [26]: 3.75
glycan array binding signal (z-score) [27]: -0.953
glycan array binding signal (z-score) [28]: 4.49
glycan array binding signal (z-score) [29]: -0.215
glycan array binding signal (z-score) [30]: -0.263
